Most compounds without a hit are left out; they make up all but 2.6% or so of the library.
LGR2 inh – blocks bursicon-induced cAMP signaling via Drosophila LGR2; HEK293 LGR2, CRE-luciferase, bursicon-stimulated, 4 h; inhibition, % at 9.99 µM; 380,000 tested, 0.35% active; AID 720647;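 active = drop in luminescence signal, shown as inhibition above about 50% in the replicate tests, limit read from the data, passing the limit was not always enough; inconclusive = probably only some replicates passing the limit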;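 note: agonist challenge used bursicon conditioned medium at about half maximal strength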
LMP1 NFkB inh – inhibitors of Epstein-Barr LMP1-induced NF-kappaB reporter; LMP1-induced NF-kappaB luciferase reporter cells, luminescence; inhibition, % at 12.5 µM; 350,000 tested, 0.69% active; AID 504558; in the data active = inhibition above about 41%; inconclusive = no clear call, values can overlap the other calls;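 note: 0% = neutral control wells and 100% = reference inhibitor control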
aDG glyco act – increases alpha dystroglycan glycosylation; Pro5-aDG cells, alpha-DG glycosylation AlphaScreen (IIH6); 0% Pro5, 100% B10-LARGE cell signal; activation, % at 10 µM; 360,000 tested, 0.22% active; AID 624168;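 active = activation of at least 8% versus controls, or a plate z-score of at least 8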;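 note: Pro5 are CHO cells carrying HIG-tagged alpha-DG that lacks glycosylation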
TWEAK Fn14 block – inhibitors of TWEAK-Fn14 interaction signaling; TWEAK-stimulated Fn14 reporter cells, luciferase luminescence, 8 h; 360,000 tested, 2% active; inhibition, % at 10 µM; in the data active = inhibition above about 50%
HSP90 refold inh – blocks HSP90-mediated luciferase refolding in reticulocyte lysate | Rabbit reticulocyte lysate, luciferase refolding luminescence, 3 h | inhibition, % at 5.6 µM | 290,000 tested, 0.91% active | AID 1789;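 active = inhibition above the screen-wide mean plus 3 SD, computed separately per campaign, cut at about 16% in these data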;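 note: 0% = DMSO wells and 100% = 60 µM geldanamycin wells; inhibitors lower the luminescence because luciferase stays unfolded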
TROY NFkB inh – TROY signaling inhibition; AID 1347056; 360,000 tested, 0.98% active; Q293 LMP1-TROYcd NF-kB luciferase reporter, 4 h; inhibition, % at 10 µM;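 active = compounds whose plate-normalised and pattern-corrected inhibition of the luciferase reporter signal at the single screening dose is 50% or more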
HSP90 confirm – confirmation of HSP90 inhibitors; shares compounds with HSP90 refold inh; rabbit reticulocyte lysate, luciferase refolding luminescence, 3 h; inhibition, % at 5.9 µM; 2,300 tested, 64% active; AID 1846; in the data active = inhibition above about 18%;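 note: 0% = vehicle wells and 100% = reference inhibitor wells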
FLuc counter – counter-screen for HSP90 inhibitors: inhibitors of firefly luciferase; shares compounds with HSP90 refold inh; purified native firefly luciferase, luminescence; inhibition, % at 5.9 µM; 2,300 tested, 48% active; AID 1847;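 active = inhibition above the mean inhibition of all tested sample wells plus 3 SD, cut at about 10% in these data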;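 note: 0% = DMSO with luciferase and 100% = wells lacking luciferase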
Target sequence (P08659 whole entry, looked up): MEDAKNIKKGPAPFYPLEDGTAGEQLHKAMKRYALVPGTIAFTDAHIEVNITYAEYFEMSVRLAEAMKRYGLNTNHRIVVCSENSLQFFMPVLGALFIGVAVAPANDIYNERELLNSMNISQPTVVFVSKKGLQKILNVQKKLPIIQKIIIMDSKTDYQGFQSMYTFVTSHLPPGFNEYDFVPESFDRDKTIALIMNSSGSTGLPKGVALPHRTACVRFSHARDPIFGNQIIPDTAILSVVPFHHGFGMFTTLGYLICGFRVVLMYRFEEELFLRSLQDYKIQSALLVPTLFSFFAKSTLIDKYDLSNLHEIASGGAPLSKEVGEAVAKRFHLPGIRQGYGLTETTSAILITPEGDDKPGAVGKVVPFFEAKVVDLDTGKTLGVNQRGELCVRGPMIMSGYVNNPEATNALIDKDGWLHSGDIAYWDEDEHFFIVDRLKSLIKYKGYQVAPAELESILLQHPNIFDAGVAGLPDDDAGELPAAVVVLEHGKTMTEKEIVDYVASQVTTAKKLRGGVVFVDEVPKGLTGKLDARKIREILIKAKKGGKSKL
The depositor's hits bear a star.

How did CN=c1scc(-c2ccccc2Br)n1/N=C/c1ccc[nH]1 do in these assays?
HSP90 refold inh: 61.5*; HSP90 confirm: 72.3*; FLuc counter: 70.1*

Results for O=C(O)CC1SC(N/N=C/c2ccc(Br)cc2)NC1=O (configuration not stated) ?
LGR2 inh: 10.0; LMP1 NFkB inh: -19.4; aDG glyco act: 0.1; TWEAK Fn14 block: 7.0; HSP90 refold inh: 17.2*; TROY NFkB inh: -10.6; HSP90 confirm: 24.1*; FLuc counter: -9.6

What do the screens show for `CCCN(C)C[C@H]1Oc2ncc(-c3ccccc3)cc2C(=O)N([C@H](C)CO)C[C@H]1C`?
LGR2 inh: 8.5

What do the screens show for `Cc1ccc2nc(-c3ccc(O)c(O)c3)cn2c1`?
LGR2 inh: inconclusive; LMP1 NFkB inh: 2.9; aDG glyco act: 0.1; TWEAK Fn14 block: 68.5*; HSP90 refold inh: 30.2*; TROY NFkB inh: -8.7; HSP90 confirm: 41.1*; FLuc counter: 9.7*

Results for N/C(=N\OC(=O)c1cccc(Br)c1)c1ccccc1 ?
LGR2 inh: inconclusive; LMP1 NFkB inh: -52.2; aDG glyco act: 0.1; TWEAK Fn14 block: 36.3; HSP90 refold inh: -2.9; TROY NFkB inh: -46.7

How did COc1ccc(/C(O)=C2/C(=O)C(=O)N(Cc3cccnc3)C2c2ccccn2)cc1 (configuration not stated) do in these assays?
LMP1 NFkB inh: -3.6; aDG glyco act: 0.0; TWEAK Fn14 block: -33.8; HSP90 refold inh: 1.9; TROY NFkB inh: -57.5

Results for CCCc1ccc(-c2cc(C(=O)N3CCN(c4ccccn4)CC3)c3ccccc3n2)cc1 ?
LGR2 inh: 36.9; LMP1 NFkB inh: 6.1; aDG glyco act: 6.6; TWEAK Fn14 block: 32.2; HSP90 refold inh: 37.9*; TROY NFkB inh: 48.0; HSP90 confirm: 43.0*; FLuc counter: 12.3*

Results for CCc1nnc(N/N=C/c2c(Cl)cccc2Cl)n1N ?
LGR2 inh: 10.6; LMP1 NFkB inh: 5.1; aDG glyco act: 0.2; TWEAK Fn14 block: 11.9; HSP90 refold inh: 56.5*; TROY NFkB inh: 3.1; HSP90 confirm: -4.0; FLuc counter: -8.7

What do the screens show for `C[C@H](CO)N1C[C@H](C)[C@H](CN(C)Cc2ccccc2)OCCCC[C@H](C)Oc2ccc(NS(=O)(=O)c3ccc(Cl)cc3)cc2C1=O`?
LGR2 inh: 10.7

Results for COCCNS(=O)(=O)c1cc(OC)c(Cl)cc1Cl ?
HSP90 refold inh: 17.5*; HSP90 confirm: 3.0; FLuc counter: -3.2

How did COc1ccc(NC(=O)N(C)C[C@@H]2OCCCC[C@@H](C)Oc3ccc(NC(=O)Nc4cccc5ccccc45)cc3C(=O)N([C@H](C)CO)C[C@@H]2C)cc1 do in these assays?
LGR2 inh: -0.1

Results for CCc1nnc(N/N=C/c2cc(Br)c(O)cc2O)n1N ?
LGR2 inh: 7.0; LMP1 NFkB inh: 0.2; aDG glyco act: -0.1; TWEAK Fn14 block: -0.7; HSP90 refold inh: 7.0; TROY NFkB inh: 16.2

Results for C/C(=N/Nc1ccc(C(=O)O)cc1)c1ccc(O)c(O)c1O ?
LGR2 inh: -0.3; LMP1 NFkB inh: 0.4; aDG glyco act: -0.1; TWEAK Fn14 block: 7.3; HSP90 refold inh: 29.3*; TROY NFkB inh: 40.3; HSP90 confirm: 53.6*; FLuc counter: 45.0*

How did O=C(COc1ccccc1[N+](=O)[O-])Nc1cccnc1 do in these assays?
LGR2 inh: -20.2; LMP1 NFkB inh: -13.1; aDG glyco act: 0.1; TWEAK Fn14 block: -28.1; HSP90 refold inh: -6.4; TROY NFkB inh: -21.4

How did Cc1cccc(NC(=S)NNc2ncc(C(F)(F)F)cc2Cl)c1 do in these assays?
LGR2 inh: -7.1; LMP1 NFkB inh: 14.1; aDG glyco act: 0.5; TWEAK Fn14 block: 25.4; HSP90 refold inh: -5.3; TROY NFkB inh: 41.1

What do the screens show for `O=C(CSc1nc2ccccc2[nH]1)NCCc1ccc(Cl)cc1`?
LGR2 inh: -6.2; LMP1 NFkB inh: -7.7; aDG glyco act: 0.2; TWEAK Fn14 block: 13.3; HSP90 refold inh: 25.1*; TROY NFkB inh: -1.4; HSP90 confirm: 0.6; FLuc counter: -4.3

Results for O=C(COC(=O)c1ccc2[nH]c3c(c2c1)CCCC3)Nc1ccccc1Cl ?
LGR2 inh: 11.2; LMP1 NFkB inh: 4.6; aDG glyco act: -0.3; TWEAK Fn14 block: -44.7; HSP90 refold inh: 1.8; TROY NFkB inh: 26.6

What do the screens show for `O=C(O)c1ccc(N/N=C/C(Br)=C/c2ccccc2)cc1`?
LGR2 inh: -81.9; LMP1 NFkB inh: -66.3; aDG glyco act: 0.0; TWEAK Fn14 block: 34.4; HSP90 refold inh: 24.1*; TROY NFkB inh: -5.9; HSP90 confirm: 50.3*; FLuc counter: 34.6*

What do the screens show for `O=C(Cc1cccnc1)N1CC(=O)N2[C@H](C1)[C@@H](c1ccc(/C=C/c3ccccc3)cc1)[C@@H]2CO`?
LGR2 inh: -6.0

Results for COc1ccc(OC)c(/C(C)=N/Nc2ccc(C(=O)O)cc2)c1 ?
LGR2 inh: -8.9; LMP1 NFkB inh: -3.5; aDG glyco act: 0.2; TWEAK Fn14 block: 14.8; HSP90 refold inh: 36.4*; TROY NFkB inh: 34.3; HSP90 confirm: 25.2*; FLuc counter: 32.5*

How did COc1ccc(C2=NN(C(=O)c3ccc(Cl)c([N+](=O)[O-])c3)C(c3ccccc3)C2)cc1 (configuration not stated) do in these assays?
LGR2 inh: -3.4; LMP1 NFkB inh: 4.8; aDG glyco act: -0.4; TWEAK Fn14 block: -16.4; HSP90 refold inh: 0.1; TROY NFkB inh: -9.0

Results for O=S(=O)(c1ccc(Cl)c(NC(=S)Nc2cccc(O)c2)c1)N1CCOCC1 ?
LGR2 inh: 11.6; LMP1 NFkB inh: -18.0; aDG glyco act: -0.3; TWEAK Fn14 block: -3.3; HSP90 refold inh: 5.7; TROY NFkB inh: -0.3

How did COc1cccc(CN(C)C(=O)c2cc(COc3c(F)cccc3F)on2)c1 do in these assays?
LGR2 inh: -38.0; LMP1 NFkB inh: 2.1; aDG glyco act: -0.2; TWEAK Fn14 block: 24.8; HSP90 refold inh: 4.3; TROY NFkB inh: -41.3

Results for COC(=O)CNc1n[nH]c(=S)[nH]c1=O ?
LMP1 NFkB inh: -4.6; aDG glyco act: -0.2; TWEAK Fn14 block: 0.2; HSP90 refold inh: -1.4; TROY NFkB inh: 8.8

What do the screens show for `Cn1c(=O)c2c(ncn2CCC(=O)N/N=C/c2ccccc2)n(C)c1=O`?
LGR2 inh: 3.2; LMP1 NFkB inh: 0.1; aDG glyco act: 0.0; TWEAK Fn14 block: 1.2; HSP90 refold inh: 2.8; TROY NFkB inh: -1.4

How did COc1cccc(S(=O)(=O)N2CCCCN3[C@H](CO)[C@H](c4ccc(C5=CCCCC5)cc4)[C@H]3C2)c1 do in these assays?
LGR2 inh: 8.8

Results for O=C(CN1C(=O)c2ccccc2S1(=O)=O)c1ccc2c(c1)OCCO2 ?
LGR2 inh: 103.2*; LMP1 NFkB inh: 81.4*; aDG glyco act: -0.1; TWEAK Fn14 block: 104.2*; HSP90 refold inh: 57.4*; TROY NFkB inh: 82.8*; HSP90 confirm: 67.8*; FLuc counter: -8.0

Results for O=C(Nc1cccc(F)c1)N1CC(=O)N2[C@H](C1)[C@@H](c1ccc(-c3ccc(F)cc3)cc1)[C@@H]2CO ?
LGR2 inh: -0.1

Screening data deposited in PubChem by several laboratories.
